PNC inhibitor = blocks assembly of the perinucleolar compartment; PC3M PTB-GFP, PNC prevalence imaging, 16 h; stronger effect = lower value; activity change (PNC), negative = inhibition, % at 10 µM; 140,000 tested, 3.1% active; AID 2417;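 active = readout at or below -70, meaning at least 70% loss of cells showing the perinucleolar compartment, a nuclear body marking cancer cells; inconclusive = readout between -30 and a set limit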
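PC3M cells stably expressing PTB-GFP, 750–1000 cells/well, treated 16 h at 37 °C with compound (23 nl of library stock), in duplicate. After paraformaldehyde fixation and Hoechst stain, imaged at 20x; PNC prevalence scored by image analysis.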
Luc counter = Kinase-Glo luciferase inhibition (counter-screen); Kinase-Glo luciferase, ATP luminescence, 8 min; Potency, µM (highest dose often 38.3 µM), hits mostly inhibitors; 200,000 tested, 0.28% active; active = well fitted inhibition curve with a large enough effect; inconclusive = small, poorly fitted or top-dose-only effect; also: nearly all actives have a fitted effect of over 60% in size
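Compound is pinned into ATP-containing buffer (10 uM ATP, imidazole pH 7.2, 7 mM MgCl2). Kinase-Glo luciferase reagent is then added. Light output is recorded following an 8-min room-temperature incubation.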
HPGD block = HPGD (human) dehydrogenase inhibition | purified HPGD, NADH fluorescence kinetic, PGE2 substrate | Potency, µM, actives largely listed as inhibitors | 150,000 tested, 4.3% active | P15428
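NADH formation kinetics: reaction with 30 uM PGE2 and 1 mM NAD+ (final), 20 nM enzyme, Tris-HCl pH 8 with Tween 20, after 15 min compound preincubation at room temperature. Fluorescence change, last versus first of five reads.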
Lamin A splicing = changes lamin A minigene splicing in HeLa cells | HeLa LMNA splicing GFP/RFP minigene ratio, 48 h | Potency, µM (doses to about 46.1 µM), hits mostly inhibitors | 200,000 tested, 0.01% active; active = well fitted inhibition curve with a large enough effect in the signal ratio, with a control signal flat, not every such curve was filed as active; inconclusive = small, poorly fitted or top-dose-only effect, or effect the other way, or a change in a side signal; the % refers to the signal ratio
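Read-out is the ratio of GFP to DsRed2 object intensity, acquired by 488 nm laser-scanning cytometry on HeLa lamin A-EGFP minigene reporter cells. Compound incubation 48 hrs at 37 °C in Opti-MEM with 2% FBS; DMSO 0.5% final.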
ALDH1A1 block = ALDH1A1 (human) enzyme inhibition | Potency, µM (top dose mostly 75.3 µM), actives largely listed as inhibitors | Purified ALDH1A1, NADH fluorescence, propionaldehyde substrate | 220,000 tested, 7.3% active | P00352
Target sequence (P00352 whole entry, looked up): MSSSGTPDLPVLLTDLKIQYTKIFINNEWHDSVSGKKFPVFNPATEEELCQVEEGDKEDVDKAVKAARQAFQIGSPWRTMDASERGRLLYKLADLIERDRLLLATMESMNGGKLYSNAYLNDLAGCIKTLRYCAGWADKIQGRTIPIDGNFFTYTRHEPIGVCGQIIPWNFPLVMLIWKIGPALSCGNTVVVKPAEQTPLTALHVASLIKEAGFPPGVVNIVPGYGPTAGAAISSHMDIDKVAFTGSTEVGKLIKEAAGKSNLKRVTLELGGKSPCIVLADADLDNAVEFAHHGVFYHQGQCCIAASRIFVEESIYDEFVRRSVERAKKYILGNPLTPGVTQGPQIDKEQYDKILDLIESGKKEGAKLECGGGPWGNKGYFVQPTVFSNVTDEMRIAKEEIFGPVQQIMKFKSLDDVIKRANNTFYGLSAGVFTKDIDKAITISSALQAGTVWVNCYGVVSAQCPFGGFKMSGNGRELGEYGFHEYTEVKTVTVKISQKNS
Hits are given with their value; n = inactive; u = inconclusive; x = no result shown; [ ] = dose if it differs, or a comment. In the library only some 10% were active in any assay of this set; here they are far more common. Unless noted, calls follow the shape of the dose curve; as a rule, active = well fitted inhibition curve with a large enough effect (not every such curve was filed as active); inconclusive = small, poorly fitted or top-dose-only effect, or another doubt; inactive = no such curve, though single readings can be large or run the other way.

SMILES | PNC inhibitor | Luc counter | HPGD block | Lamin A splicing | ALDH1A1 block
N#CC1=C(N)SC(N)=C(C#N)C1CCC1CCCCC1 | n | n | 15.8µM | u | 14.1µM
COc1ccc(NC(=S)NC(NC(=O)c2ccccc2Cl)C(Cl)(Cl)Cl)c([N+](=O)[O-])c1 (centres undefined) | n | n | n | n | 8.9µM
COc1cc2[nH]c(=S)nc(NCCCOC(C)C)c2cc1OC | n | n | 18µM | n | u
CC(=O)OC[C@@H]1O[C@H](C/C=N\OC[C@@H](O)COCc2ccco2)C=C[C@@H]1OC(C)=O | x | x | x | x | n[13.5 µM]
Cc1noc(NS(=O)(=O)c2ccc(NC(=O)CSc3nnc4c(n3)[nH]c3ccccc34)cc2)c1C | n | n | n | n | n
CCOC(=O)c1scc(-c2ccc(C)cc2)c1S(=O)(=O)N1CCN(c2ccccc2F)CC1 | x | x | x | n | x
CCOc1ccc(/C=N/NC(=O)C(C)N(c2ccc(OC)cc2)S(C)(=O)=O)cc1 (centres undefined) | u | n | n | u | n
CCOC(=O)c1c(NC(=O)CN2CCN(C(=O)c3ccco3)CC2)sc2c1CCCC2 | -100 | n | n | u | 24µM
COC(=O)C1=C(C)N=C2SCCC(=O)N2C1c1cc(Br)ccc1OC (centres undefined) | n | x | x | u | u
COc1ccc(N2CCN(C(CNC(=O)CC(C)C)c3ccc4c(c3)OCO4)CC2)cc1 (centres undefined) | x | x | x | n | x
COc1ccc(C(=O)N2CCC3(CCCN(C)C3)CC2)cc1 | x | n | n | x | n
CCCn1c(-c2ccc(F)cc2)nc2c(NCCCN3CCCCC3C)nc(C)nc21 (centres undefined) | x | n | n | x | u
O=C(Nc1nnc(C2CCCC2)s1)C1CCC1 | -127 | n | n | n | u
COC(=O)CN=Cc1c(C)[nH]n(-c2ccccc2)c1=O | x | n | x | u | n
Cc1ccc(CSCC(=O)N2CCN(c3ccccc3F)CC2)cc1 | x | x | x | n | x
CCOC(=O)Cn1cnc2c(nnn2Cc2ccc(Cl)cc2)c1=O | n | n | n | n | n
CCOC(=O)c1cccc(NC(=O)C2Cc3ccccc3N2C(=O)c2ccccc2)c1 (centres undefined) | x | x | x | n | x
Cc1ccc(-c2csc3ncnc(-n4nc(C)cc4N)c23)cc1 | n | n | n | u | 2µM
COc1ccc(-c2nc3cnc(OC)nc3n(C)c2=O)cc1 | x | x | x | n | u
O=C1C=C(Nc2ccc(O)cc2)CC(c2ccco2)C1 (centres undefined) | n | n | 22µM | u | u
CC(=O)n1cc([C@@H]2C=C(C(=O)Nc3ccccc3)O[C@H](OCCCCO)C2)c2ccccc21 | x | x | x | x | 12.6µM
COc1cccc(OC)c1Nc1nc(C)nc2c1nnn2Cc1ccccc1Cl | x | n | x | u | n
CCOC(=O)c1c(-c2ccccc2)csc1NC(=O)CSc1ccccc1 | n | n | n | u | u
COC(=O)c1c(-c2ccc(OC)c(OC)c2)csc1N | n | n | 28µM | n | 4µM
NC(=O)c1ccc(NC(=O)CN2CCN(c3ccc(Cl)cc3)CC2)cc1 | x | n | x | x | 22µM
SMILES | PNC inhibitor | Luc counter | HPGD block | Lamin A splicing | ALDH1A1 block
Cc1cnc(CNc2nc(-c3ccc(C(=O)N(C)C)cc3)nc3ccccc23)cn1 | x | n | 14µM | n | n
COc1ccc(CNc2nc(NCc3ccc(OC)cc3)n(C(=O)c3ccccc3[N+](=O)[O-])n2)cc1 | n | n | n | n | 20µM
COc1ccc(C(=O)NCC(c2cccs2)S(=O)(=O)c2cccs2)cc1 (centres undefined) | x | x | x | n | x
CCn1c(CNc2ccc(C(=O)O)cc2)nc2ccccc21 | -109 | n | n | n | n
Cc1cc(C)c2c(CN3CCN(Cc4ccc5c(c4)OCO5)CC3)cc(=O)oc2c1C | n | n | n | u | 1.6µM
C[C@@H](C(=O)Nc1ccc2ccccc2c1)[C@H]1C[C@]1(C)[C@H](NC(=O)OCc1ccccc1)c1ccccc1 | n | n | n | u | 13µM
Cc1cccc(NC(=S)NNC(=O)c2ccc3c(c2)OCO3)c1 | n | n | n | n | u
CCN(C(=O)c1ccccc1)c1ccc([N+](=O)[O-])cc1 | n | n | n | n | 5µM
O=C(CCCC(=O)OCC(Cl)=C(Cl)Cl)Nc1ccccc1 | n | n | 25µM | n | n
COc1ccc(CCNc2cc(N3CCN(C(=O)c4ccc(C)cc4)CC3)ccc2[N+](=O)[O-])cc1OC | n | n | n | u | 8.9µM
CC12CCC(c3n[nH]c(=S)nc31)C2(C)C (centres undefined) | -113 | n | u | n | 20µM
c1ccc(CCc2nn3c(Cn4cnc5ccccc54)nnc3s2)cc1 | n | n | 16µM | n | 3.5µM
CC1(C)Cc2c(c(-c3ccco3)nc3n[nH]c(N)c23)CO1 | n | n | u | u | 25.1µM
CCCCNc1nc(C)nc2c1nc(-c1ccccc1)n2CCN1CCCCC1 | x | n | u | x | u
CCOC(=O)C1(Cc2ccccc2Cl)CCN(S(C)(=O)=O)CC1 | x | n | x | n | 10µM
CCOC(=O)CNS(=O)(=O)c1cc(-c2nn(C)c(=O)c3ccccc23)ccc1C | u | n | 16µM | n | u
CC(C)(C)N1C(=O)[C@H]2[C@@H]3[C@H](O)C=CC(=O)[C@H]3CC[C@H]2C1=O | x | x | x | x | n[13.5 µM]
CCc1c(C(=O)Nc2cc(C)ccc2OC)[nH]c(C)c1C(C)=O | -93.5 | n | n | n | n
O=C(O)c1cccc(COc2ccccc2Cl)c1 | n | u | u | n | n
Cc1ccc(Cl)cc1N1CCN(CCCNC(=O)Cn2ncc3c([nH]c4ccccc43)c2=O)CC1 | x | x | x | n | x
Cc1ccc(NC(=O)C2(c3cccs3)CCOCC2)cc1Cl | x | x | x | n | x
COc1ccc(S(=O)(=O)n2nc(C)c(S(=O)(=O)N3CCCCC3)c2C)cc1 | x | x | x | n | x
O=C(CCSc1ccccc1)NCCSCc1ccco1 | n | x | x | n | 11µM
Nc1nc(CSCc2ccccc2)nc(N2CCOCC2)n1 | -107 | n | n | n | u
CO[C@H]1COC(=O)[C@@H](CCSC)NC(=O)C/C=C\[C@@H](C)[C@H](OC)COC(=O)[C@@H](OCc2ccccc2)/C=C\[C@@H]1C | x | x | x | x | n[13.5 µM]
SMILES | PNC inhibitor | Luc counter | HPGD block | Lamin A splicing | ALDH1A1 block
CC(=O)n1cc(C(C[N+](=O)[O-])SCCN)c2ccccc21 (centres undefined) | n | n | 25µM | n | n
N#C/C(=C\c1ccccc1[N+](=O)[O-])c1nc(C2CC2)cs1 | n | n | n | n | 10µM
CCN(CC)S(=O)(=O)c1ccc(C(=O)NCCc2cc3c(OC)ccc(OC)c3[nH]c2=O)cc1 | u | n | n | n | u
Cc1ccc(N2C(=O)CC(Nc3ccccc3)C2=O)cc1 (centres undefined) | n | n | n | n | n
CCN(CC)S(=O)(=O)c1ccc(-c2csc(C)n2)cc1 | x | x | x | x | 25.1µM
O=C(O)c1ccc(CNC(=O)c2ccc(Br)o2)cc1 | u | n | n | n | n

High-throughput results from PubChem BioAssay.
